Measurements taken from PubChem BioAssay (NCI).
About 83,000 compounds went through this panel and 20% of them were active in at least one assay; those are over-represented in the sample as a whole.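 Activity criterion: percent growth below 10, measured after cells in 96-well plates were exposed to a single compound concentration for 48 hours.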 A number with no mark means an inactive call. Active and inactive are the calls of the source.

What was measured:
Assay in all cases: NCI-60 one-dose screen, 48 h (100 = growth as untreated, 0 = no growth, -100 = all killed)
Settings in all cases: 10 µM unless noted
SK-MEL-2 melanoma = test system: SK-MEL-2 melanoma
EKVX NSCLC = test system: EKVX NSCLC
SN12C renal = test system: SN12C renal
UO-31 renal = test system: UO-31 renal
TK-10 renal = test system: TK-10 renal
CAKI-1 renal = test system: CAKI-1 renal
A498 renal = test system: A498 renal
CCRF-CEM leukemia = test system: CCRF-CEM leukemia
MOLT-4 leukemia = test system: MOLT-4 leukemia
SR leukemia = test system: SR leukemia
RPMI-8226 leukemia = test system: RPMI-8226 leukemia
OVCAR-8 ovarian = test system: OVCAR-8 ovarian
OVCAR-5 ovarian = test system: OVCAR-5 ovarian
OVCAR-4 ovarian = test system: OVCAR-4 ovarian
SK-OV-3 ovarian = test system: SK-OV-3 ovarian
IGROV1 ovarian = test system: IGROV1 ovarian
OVCAR-3 ovarian = test system: OVCAR-3 ovarian
NCI/ADR-RES ovarian = test system: NCI/ADR-RES ovarian
HS 578T breast = test system: HS 578T breast
ACHN renal = test system: ACHN renal

Row | SMILES | growth (SK-MEL-2 melanoma) | growth (EKVX NSCLC) | growth (SN12C renal) | growth (UO-31 renal) | growth (TK-10 renal) | growth (CAKI-1 renal) | growth (A498 renal) | growth (CCRF-CEM leukemia) | growth (MOLT-4 leukemia) | growth (SR leukemia) | growth (RPMI-8226 leukemia) | growth (OVCAR-8 ovarian) | growth (OVCAR-5 ovarian) | growth (OVCAR-4 ovarian) | growth (SK-OV-3 ovarian) | growth (IGROV1 ovarian) | growth (OVCAR-3 ovarian) | growth (NCI/ADR-RES ovarian) | growth (HS 578T breast) | growth (ACHN renal) [%]
1 | COC(=O)c1ccc(NC(=O)Nc2ccc(C(=O)OC)cc2)cc1 | 88% | 118% | 78.9% | 96.9% | 101% | 124% | 81.3% | 90.8% | 79.9% | 78.9% | 89.9% | 104% | 102% | 113% | 99.3% | 106% | 113% | 108% |  | 
2 | C#CCn1cnc2cnc(Nc3cccc(NC(=O)C=C)c3)nc21 | 61.1% [6.25 µM] | 89.2% [6.25 µM] | 90.5% [6.25 µM] | 37.5% [6.25 µM] | 79.9% [6.25 µM] | 83.4% [6.25 µM] | 72% [6.25 µM] | 1.84% [6.25 µM] (active) | 8.28% [6.25 µM] (active) | 4.73% [6.25 µM] (active) | -14% [6.25 µM] (active) | 84.1% [6.25 µM] | 101% [6.25 µM] | 90.8% [6.25 µM] | 52.4% [6.25 µM] | 75.2% [6.25 µM] | 104% [6.25 µM] | 98.6% [6.25 µM] | 74.5% [6.25 µM] | 
3 | Cc1nn(-c2cc(NC3CCC(O)CC3)c3c(=O)[nH]c(CCC(F)(F)F)cc3c2)c2c1C(=O)CC(C)(C)C2 (centres undefined) | 60.3% | 54% | 46.2% | 39% | 61.7% | 47.4% | 12.4% | 66.6% | 40.8% | 25.9% | 40.7% | 52.1% | 85.3% | 66.8% | 36.3% | 55.2% | 70% | 72% | 34.4% | 
4 | COc1cc(OC)c2sc(-c3ccc(-n4cncc4-c4cc(OC)c(OC)c(OC)c4)cc3)nc2c1 | 55.4% | 58.7% | 68.7% | 41% | 66.1% | 24.3% | 48.5% | 56.6% | 32.1% | 17.3% | 27.3% | 76.1% | 81.3% | 50.2% | 88.8% | 63.9% | 35.1% | 60.6% | 62.2% | 
5 | CCN1C(=O)N(CC)C2C1N=C(SCc1ccc(Cl)cc1)N2/N=C/C=C/c1ccccc1OC (centres undefined) | 57.7% | 62.5% | 77.8% | 54.3% | 96.4% | 42.2% | 54.6% | 46.4% | 55.3% | 18.4% | 11.2% | 56.8% | 98.6% | 69.9% | 70.4% | 78.6% | 50.6% | 26.4% | 57.3% | 
6 | O=C(O)c1cn(C2CC2)c2cc(N3CCN(C(=O)Nc4nc(-c5ccc(Br)cc5)cs4)CC3)c(F)cc2c1=O | -17% (active) | 24.5% | 6.36% (active) | 14% | 34.9% | 42.4% | -7.91% (active) | 6.67% (active) | 8.35% (active) | 21.5% | -9.26% (active) | 10% | 32.5% | 26.6% | 0.843% (active) | 28.8% | 8.58% (active) | 69.4% | 3.4% (active) | 
7 | C=C1C(=O)O[C@H]2[C@H]1CC/C(CNC(=O)c1c[nH]c3ccc(F)cc13)=C\CC[C@@]1(C)O[C@@H]21 | 45.1% | 60.3% | 47.5% | -79.2% (active) | -51.7% (active) | 16.2% | 15.4% | -21% (active) | -39.7% (active) | -28.2% (active) | -20.8% (active) | -33.3% (active) | 19.6% | 49% | 81.7% | 41.7% | -36.7% (active) | 56.3% | 44% | 
8 | Nc1nc(N)c(N=Nc2ccccc2)c(-c2ccccc2)n1 | 85.3% | 51.3% | 56% | 36% | 55.1% | 45.3% | 31% | 52.6% | 46.6% | 38.7% | 62.5% | 77.5% | 56.9% | 66.4% | 50.6% | 15.3% | 67.2% | 75.1% | 3.4% (active) | 
9 | C/C(=N\O)c1ccc(NC(=O)CSc2nnc(-c3cc(-c4ccc(S(N)(=O)=O)cc4)nc4ccccc34)n2-c2ccccc2)cc1 | 84% | 77.3% | 78.6% | 85.3% | 80.8% | 55.6% | 39.7% | 40.5% | 32.3% | 24.2% | 34.4% | 59.4% | 96.6% | 91.6% | 108% | 63% | 78% | 98.9% | 61.7% | 
10 | Cc1ccc(-c2csc(N(C(=O)N3CCN(c4cc5c(cc4F)c(=O)c(C(=O)O)cn5C4CC4)CC3)c3ccccc3)n2)cc1 | -4.42% (active) | 20.9% | 9.07% (active) | 7.46% (active) | 20.6% | 2.42% (active) | 7.58% (active) | 21% | 16.6% | 20.2% | 17.6% | 15.6% | 13.2% | 28.4% | 28.2% | 12.5% | 7.88% (active) | 6.88% (active) | 33.5% | 
11 | Cc1ccc(C2CC(c3nc(-c4ccc(Cl)cc4)oc3C)=NN2C(=O)c2ccncc2)cc1 (centres undefined) | 92.9% | 91.3% | 86.8% | 58.2% | 106% | 69.2% | 82.6% | 90.7% | 64.7% | 92.9% | 83.2% | 90.4% | 107% | 82.5% | 92.3% | 70.7% | 90.7% | 88.1% | 83.1% | 
12 | COc1ccc(-c2cc(-c3ccccc3)nc(N3CCN(CCNc4ccnc5cc(Cl)ccc45)CC3)n2)cc1 | -9.46% (active) | 79.9% | -43.3% (active) | -4.9% (active) | -13.4% (active) | -24.9% (active) | 15.3% | 3.98% (active) | -1.76% (active) | 7.06% (active) | -28.2% (active) | -81% (active) | 48.2% | -27.6% (active) | 112% | -74% (active) | 7.81% (active) | -63.2% (active) | 66.4% | 
13 | O=C(CC(=O)Nc1cccc(C(=O)O)c1)Nc1cccc(C(=O)O)c1 | 90.7% | 101% | 102% | 88.5% | 102% | 86.5% | 104% | 94.2% | 103% | 96% | 100% | 107% | 101% | 97.8% | 106% |  | 113% | 106% | 100% | 91.6
14 | Nc1nc2c(c3ncccc13)C(c1cccc(Cl)c1)Cc1ncccc1-2 (centres undefined) | 25.3% | 39.8% | 36.7% | 38% | 55.8% | 30.2% | -7.23% (active) | 19.7% | 14.5% | 8.92% (active) | 32.4% | 23.8% | 44.7% | 52.4% | 14.1% | 50.5% | 0.176% (active) | 18.7% | 31.1% | 
15 | CCOC(=O)c1cnc2c(N=Nc3ccc(OC)cc3)c(N)nn2c1N | 102% | 103% | 95.2% | 94.2% | 104% | 96.6% | 92.5% | 103% | 88% | 112% | 104% | 102% | 110% | 111% | 108% | 93.7% | 113% | 98.9% | 104% | 
